This experiment has as its system HepG2. The experiment is described as follows: GSK_TCMDC: Percent inhibition of human HepG2 cell line. Test compounds present at 10uM. The class given is functional.
With `NCCNc1ccnc2cc(Cl)ccc12`, the Inhibition is 9%.

`COc1cc(NC(=O)/C=C/c2cc(F)cc(F)c2F)cc(OCCN2CCC3(CC2)OCCO3)c1.O=C(O)C(=O)O`: the Inhibition amounted to 17%.

Regarding `Cc1cc(N[C@@H](CC(C)C)C(=O)NCCOc2ccccc2)nc(NCCOc2ccccc2)n1.O=C(O)C(F)(F)F`, the Inhibition came to 0%.

The values above are taken from ChEMBL document CHEMBL1157539, “Thousands of chemical starting points for antimalarial lead identification” (Nature, 2010).
